# Bioassay records deposited in PubChem BioAssay by Broad Institute.
# Ecoli rRNA inh = selective bacterial rRNA inhibition in E. coli | 1.6% of 350,000 active | GFP signal change (wild-type ribosome), % (no concentration beside the values) | E. coli WT GFP vs humanized-ribosome RFP mutants, fluorescence, 24 h; stronger effect = lower value; DMSO median 0, no signal -100;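 active = significant combined selectivity score with lowered wild-type GFP, culture density cut under 30%, mutant RFP and density less affected; inactive = any of these conditions unmet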
# SIRT5 inh = inhibitors of human sirtuin-5 desuccinylase | Q9NXA8 | Purified SirT5, succinyl-peptide AMC, trypsin-coupled fluorescence | inhibition, % at 15 µM | 1.1% of 330,000 active; in the data active = inhibition above about 15%; inconclusive = no clear call, values can overlap the other calls
# Target sequence (Q9NXA8 whole entry, looked up): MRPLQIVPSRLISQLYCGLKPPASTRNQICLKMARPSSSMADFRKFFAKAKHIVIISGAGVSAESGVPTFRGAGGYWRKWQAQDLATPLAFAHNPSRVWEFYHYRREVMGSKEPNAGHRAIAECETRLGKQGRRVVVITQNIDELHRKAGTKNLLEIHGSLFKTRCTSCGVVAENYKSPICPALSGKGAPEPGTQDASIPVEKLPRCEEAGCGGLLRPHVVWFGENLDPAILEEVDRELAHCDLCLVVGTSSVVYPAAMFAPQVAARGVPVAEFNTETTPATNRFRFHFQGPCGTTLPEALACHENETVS
# PAX8 inh HTS = inhibitors of PAX8 transcriptional activity in RMG-I cells; RMG-I TPO-luciferase reporter, SteadyGlo, 24 h; inhibition, % at 12.6 µM; 1.2% of 360,000 active; AID 652154;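 active = mean replicate inhibition at least 60% with every replicate also reaching 60%; inconclusive = only one of the two criteria is met; inactive = mean below 60% and not all replicates reaching 60%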;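 note: luciferase light reporting Pax8 driven TPO promoter activity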
# LGR2 antag = blocks bursicon-induced cAMP signaling via Drosophila LGR2; 0.35% of 380,000 active; inhibition, % at 9.99 µM; AID 720647; HEK293 LGR2, CRE-luciferase, bursicon-stimulated, 4 h;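 active = drop in luminescence signal, shown as inhibition above about 50% in the replicate tests, limit read from the data, passing the limit was not always enough; inconclusive = probably only some replicates passing the limit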;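 note: agonist challenge used bursicon conditioned medium at about half maximal strength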
# PGC1a acetyl inh = modulators of PGC1a acetylation | inhibition, % at 15.6 µM | 0.17% of 350,000 active | U2OS PGC1a acetylation, AlphaScreen anti-acetyl-lysine; with virally co-expressed GCN5 acetyltransferase;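 active = every replicate shows inhibition of at least 40%; inconclusive = mean inhibition at least 40% but some replicate below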
# EWS-Fli block = blocks EWS/Fli oncoprotein-driven transcription; A673 NR0B1-luciferase reporter, viability-normalised; inhibition, % at 12.6 µM; 0.67% of 350,000 active; AID 651661;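 active = mean inhibition of at least 50% after viability correction, with every replicate also passing that limit; inconclusive = mean reaches 50% but only one of two replicates passes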;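 note: firefly luciferase signal divided by Alamar Blue viability fluorescence both relative to DMSO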
# AID977621 = wild-type E. coli growth inhibition versus H69 humanized strain – H69 mutant RFP, wild-type GFP, cherry-pick, dose response; activity change, negative = inhibition at 50 µM; fluorescence, 24 h; 1,900 tested, under 10 active; shares compounds with Ecoli rRNA inh;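 active = Wild-type ribosome reporter drop at least double the humanized mutant ribosome reporter drop, growth loss under a set limit; inconclusive = no clear call, values can overlap the other calls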;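 note: wild-type GFP and H69 mutant RFP strains grown together 50/50 in each well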
# AID977628 = E. coli growth inhibition, wild-type GFP versus h24 humanized RFP strain, dose response, h24 mutant RFP vs wild-type GFP, cherry-pick; shares compounds with Ecoli rRNA inh; E. coli WT GFP strain growth, fluorescence, 24 h; activity change, negative = inhibition at 50 µM; 1,900 tested, under 10 active; AID 977628;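 active = compound lowering the normal-ribosome reporter at least twice as much as the humanized-ribosome reporter, growth loss under a set limit; inconclusive = no clear call, values can overlap the other calls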;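 note: wild-type GFP and h24 humanized RFP strains co-cultured 1 to 1 per well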
# Hits are given with their value; i = inactive; ? = inconclusive; nt = no result shown; ! = a repeat was not active. Compounds with a hit are over-represented: about 3.4% of the library has one in this group of screens.
SMILES,Ecoli rRNA inh,SIRT5 inh,PAX8 inh HTS,LGR2 antag,PGC1a acetyl inh,EWS-Fli block,AID977621,AID977628
CC(C)(C)CC(=O)Nc1ccccc1N1CCN(c2ccccc2)CC1,-19,i,i,i,i,i,i,i
CN(C)CCCNC(=O)[C@H]1[C@H](CO)[C@H]2Cn3c(ccc(-c4ccncc4)c3=O)[C@@H]1N2C(=O)CC1CC1,i,i,i,i,nt,i,nt,nt
C[C@H](CO)N1C[C@H](C)[C@H](CN(C)C(=O)C2CCCCC2)Oc2cc(C#Cc3ccncc3)ccc2S1(=O)=O,i,i,i,i,i,i,nt,nt
CC(C)NC(=O)Nc1ccc2c(c1)C(=O)N([C@H](C)CO)C[C@@H](C)[C@H](CN(C)C(=O)c1ccccc1)OCCCC[C@H](C)O2,i,i,i,i,i,i,nt,nt
Fc1cccc(-c2cc3nc4c(c(N5CCOCC5)n3n2)CCCC4)c1,nt,nt,nt,i,nt,nt,nt,nt
COCCn1c(SCc2nc3ccccc3s2)nc2ccccc21,-19,i,nt,i,i,i,i,nt
C[C@H]1CN([C@@H](C)CO)C(=O)c2cc(NS(=O)(=O)c3ccc(Cl)cc3)ccc2O[C@H]1CN(C)CC1CCCCC1,i,i,i,i,nt,i,nt,nt
Cc1cc(C)cc(NC(=O)COC(=O)CC2CCCC2)c1,-19,i,i,i,i,i,i,i
COc1cccc(S(=O)(=O)N2CCCCN3[C@H](C2)[C@@H](c2ccc(C#CC(C)C)cc2)[C@@H]3CO)c1,i,i,i,i,i,i,i,i
CCC1(C(=O)OC)CCc2c(cc(OC)c3ccccc23)C1=O (centres undefined),-27,i,i,i,nt,i,i,i
COc1ccc(CN2C(=O)NC(C)(c3ccc(C)cc3)C2=O)cc1F (centres undefined),-22,i,i,i,i,i,i,?
O=C(O)c1ccc2c(c1)N(Cc1ccccc1)C(=O)c1ccccc1S2,-24,i,i,i,i,i,i,nt
O=S(=O)(c1cnc(Cl)c(Cl)c1)N1CCCc2ccccc21,-25,i,i,i,nt,i,i,i
Cc1ccc(Nc2cc(C(=O)NCCCN3CCOCC3)c3ccccc3n2)cc1C,-22,i,i,i,nt,i,nt,?
CC=Cc1ccc2n(c1=O)C[C@H]1[C@H](CO)[C@@H](C(=O)Nc3ccccc3)N(CC3CC3)[C@@H]21 (mixture of isomers),i,i,nt,i,nt,i,nt,nt
COCCn1c(SCC(=O)Nc2ccccc2OC)nc2ccccc21,-24,i,i,i,i,i,i,?
COCCCn1c(C)cc(C(=O)COC(=O)CCc2nc3ccccc3c(=O)[nH]2)c1C,-27,i,i,i,nt,i,i,nt
Cc1c(C(=O)N2CCOCC2)c(S(=O)(=O)Nc2ccc(F)cc2)c(C)n1C,i,i,i,i,i,nt,nt,nt
O=C1O[C@@H](c2ccccc2)[C@@H](c2ccccc2)N2[C@@H](c3ccc(OCCO)cc3)[C@]3(C(=O)Nc4ccccc43)[C@@H](C(=O)Nc3nc4ccccc4s3)[C@H]12,nt,i,i,nt,nt,i,nt,nt
Cc1noc(C)c1S(=O)(=O)Nc1ccc2c(c1)C(=O)N([C@H](C)CO)C[C@H](C)[C@@H](CN(C)CC1CCCCC1)OCCCC[C@H](C)O2,i,i,i,i,nt,i,nt,nt
Cc1noc2ncnc(SCc3ccc(C(F)(F)F)cc3)c12,-21,i,i,i,i,i,i,?
Cc1ccc2cccc(OCc3ccccc3)c2n1,-26,i,i,nt,i,i,i,i
O=C(CSCc1cnn(-c2ccccc2)c1-n1cccc1)NCc1cccnc1,-25,i,i,i,i,i,i,i
c1coc(-c2nn3c(-c4ccco4)nnc3s2)c1,nt,nt,i,nt,i,nt,nt,nt
COc1cc2ccccc2cc1C(=O)NCC(c1cccs1)N(C)C (centres undefined),-24,i,i,i,nt,i,?,i
SMILES,Ecoli rRNA inh,SIRT5 inh,PAX8 inh HTS,LGR2 antag,PGC1a acetyl inh,EWS-Fli block,AID977621,AID977628
Cc1ccccc1NC(=O)C[C@H]1CC[C@H]2[C@@H](COc3ccc(NC(=O)c4ccc(Cl)cc4)cc3C(=O)N2C)O1,i,nt,nt,nt,nt,nt,nt,nt
CCc1nnc(NC(=O)CSc2ncc(-c3ccccc3)[nH]2)s1,-20,i,nt,i,i,i,i,i
C[C@H]1CN([C@@H](C)CO)C(=O)c2cc(-c3ccncc3)cnc2O[C@@H]1CN(C)C(=O)C1CCC1,i,nt,nt,i,i,i,nt,nt
Cc1noc(C)c1NC(=O)Nc1ccc2c(c1)C(=O)N([C@H](C)CO)C[C@H](C)[C@@H](CN(C)C(=O)Nc1ccc3c(c1)OCO3)OCCCC[C@H](C)O2,i,i,nt,i,i,i,i,?
O=C(NCCc1ccc(Cl)cc1)c1ccc2nc[nH]c2c1,-32,i,i,i,i,i,nt,?
O=C(C[C@H]1C=C[C@@H](NS(=O)(=O)c2ccccc2F)[C@H](CO)O1)NCCCN1CCOCC1,i,i,nt,i,i,nt,nt,nt
CO[C@@H]1CN(C)C(=O)c2ccc(NC(=O)C3CC3)cc2OC[C@@H](C)N(CCC(F)(F)F)C[C@H]1C,i,i,i,i,i,i,nt,nt
O=C(O)CC1SC(=Nc2ccccc2)N(c2ccccc2)C1=O (centres undefined),nt,nt,nt,nt,i,nt,nt,nt
Cc1cccc(NC(=O)c2c(C)nn(-c3ccccc3)c2Cl)c1,-35,i,i,i,nt,i,i,i
O=C(NCC1CCCCC1)[C@@H]1[C@@H](CO)[C@@H]2Cn3c(ccc(-c4ccccc4F)c3=O)[C@H]1N2,i,i,i,i,i,i,nt,nt
COc1ccc(/C=C2\CCCCC2=O)cc1,i,i,i,i,i,i,nt,nt
O=C(Nc1ccccc1)N1CC(=O)N2[C@@H](CO)[C@H](c3ccc(C#CC4CC4)cc3)[C@@H]2C1,i,i,i,i,i,i,nt,nt
COc1ccc(NC(=O)CSc2nnc(Cc3ccccc3)o2)c(OC)c1,-24,i,nt,i,i,i,i,i
Cc1ccc(Nc2c([N+](=O)[O-])ccc3nonc23)c(C)c1,i,i,i,i,nt,i,nt,nt
COc1ccc(OC)c(Nc2nc(N)c([N+](=O)[O-])c(N3CCOCC3)n2)c1,-31,i,i,i,i,i,?,nt
O=C(COC(=O)Cc1ccccc1F)Nc1ccc(Cl)cn1,-18,i,i,i,i,i,i,?
CC(=O)Nc1ccc2c(c1)C(=O)N(C)[C@H]1CC[C@@H](CC(=O)NCc3ccccc3Cl)O[C@H]1CO2,i,i,i,i,i,i,nt,nt
COc1ccc(CC(=O)NC(C)c2ccc3ccccc3c2)cc1 (centres undefined),-23,i,i,i,i,i,nt,?
Cc1cccc(OCc2nnc(SCC(=O)Nc3ncc(C)s3)o2)c1,-34,nt,i,i,nt,i,nt,i
O=C(Nc1cccc(F)c1)N1C[C@@H]2[C@H](c3ccccc31)[C@H](CO)N2C(=O)Cc1ccccn1,-18,i,i,i,i,i,i,i
COc1ccc(OC)c(NC(=O)CN(C)CC(=O)Nc2ccccc2Br)c1,-25,i,i,i,nt,i,i,?
COc1ccc(Nc2nc(N)c([N+](=O)[O-])c(N3CCCC3)n2)cc1,-21,i,i,i,i,i,i,i
